The campaign covered roughly 310,000 compounds. About 14,000 (4.5%) showed an effect of 50% or more. Effects have a minus sign here. The sample as a whole holds a higher share of strong results than the screen did.
What follows are compounds tested against human ether-à-go-go-related gene (hERG) potassium channel (human, UniProt Q12809) (assay: primary screen, population patch clamp on CHO cells stably expressing hERG; higher = less effect of the substance).
Sequence of human ether-à-go-go-related gene (hERG) potassium channel (Q12809 whole entry, looked up): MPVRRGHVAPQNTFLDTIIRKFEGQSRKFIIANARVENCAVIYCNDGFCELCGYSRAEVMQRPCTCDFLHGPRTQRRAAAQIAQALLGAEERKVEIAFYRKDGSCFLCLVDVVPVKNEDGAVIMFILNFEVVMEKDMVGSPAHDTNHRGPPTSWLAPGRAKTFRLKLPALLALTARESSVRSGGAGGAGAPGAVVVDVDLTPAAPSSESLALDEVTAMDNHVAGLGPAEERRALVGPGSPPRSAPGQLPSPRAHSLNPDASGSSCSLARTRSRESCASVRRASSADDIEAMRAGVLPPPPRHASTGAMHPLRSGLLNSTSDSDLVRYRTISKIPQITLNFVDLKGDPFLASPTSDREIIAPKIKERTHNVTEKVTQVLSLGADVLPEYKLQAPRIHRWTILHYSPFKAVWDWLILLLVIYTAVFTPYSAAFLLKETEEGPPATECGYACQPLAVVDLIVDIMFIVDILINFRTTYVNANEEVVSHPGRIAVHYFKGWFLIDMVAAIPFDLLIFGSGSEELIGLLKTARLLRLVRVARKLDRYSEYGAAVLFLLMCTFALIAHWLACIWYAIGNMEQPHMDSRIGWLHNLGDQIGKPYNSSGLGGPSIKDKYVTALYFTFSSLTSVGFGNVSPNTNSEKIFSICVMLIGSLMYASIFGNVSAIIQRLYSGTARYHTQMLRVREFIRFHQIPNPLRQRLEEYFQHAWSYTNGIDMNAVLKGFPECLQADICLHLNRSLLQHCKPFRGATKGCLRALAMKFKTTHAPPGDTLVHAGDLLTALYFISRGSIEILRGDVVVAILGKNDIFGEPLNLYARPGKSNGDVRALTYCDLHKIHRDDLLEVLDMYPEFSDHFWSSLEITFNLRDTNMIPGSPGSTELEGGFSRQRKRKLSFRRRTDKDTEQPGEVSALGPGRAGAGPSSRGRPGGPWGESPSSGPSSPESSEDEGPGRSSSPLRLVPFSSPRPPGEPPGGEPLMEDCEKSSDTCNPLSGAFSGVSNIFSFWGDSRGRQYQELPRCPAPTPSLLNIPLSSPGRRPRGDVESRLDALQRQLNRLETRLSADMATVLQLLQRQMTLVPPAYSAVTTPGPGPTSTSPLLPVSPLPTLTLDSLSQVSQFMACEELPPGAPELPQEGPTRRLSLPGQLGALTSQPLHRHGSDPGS
For `CNC(=O)c1c(I)c(C(=O)NCC(=O)Nc2c(I)c(C(=O)O)c(I)c(C(=O)NCCO)c2I)c(I)c(N(C)C(C)=O)c1I`, the “hERG current change (%, negative = inhibition) at 10uM” value was 6.45%.
`COc1cnn(-c2ccc(Br)cc2)c(=O)c1SCc1ccccc1` was tested, and the “hERG current change (%, negative = inhibition) at 10uM” value was -65.6%.
With `COc1ccc(C(=O)CCN2CCN(c3ccccc3OC)CC2)cc1.Cl` the “hERG current change (%, negative = inhibition) at 10uM” value was -50.3%.
`CCc1ccccc1NC(=O)CN1CCN(C(=O)CNC(=O)c2ccccc2F)CC1` was tested, and the “hERG current change (%, negative = inhibition) at 10uM” value was -13.5%.
In the case of `COc1ccc(OC)c(NC2=C(Cl)C(=O)N(Cc3ccccc3)C2=O)c1`, the “hERG current change (%, negative = inhibition) at 10uM” value is reported as 5.06%.
`CN(C)CCN(C(=O)c1cccs1)c1nc2cc3c(cc2s1)OCCO3.Cl` was tested, and the “hERG current change (%, negative = inhibition) at 10uM” value was -23.6%.
`C#CCOC(=O)C[N+](C)(C)CC#Cc1ccccc1.[Cl-]` was tested, and the “hERG current change (%, negative = inhibition) at 10uM” value was 33.3%.
`Cc1ccc(NC(=O)CN2C(=O)NC3(CCCc4ccccc43)C2=O)c([N+](=O)[O-])c1` (centres unmarked) was tested, and the “hERG current change (%, negative = inhibition) at 10uM” value was -75.6%.
For `CC(C)(C)OC(=O)N1CCC(c2cc(-c3cccs3)n[nH]2)CC1`, the “hERG current change (%, negative = inhibition) at 10uM” value was -1.2%.
For `C=CCn1c(SCC(=O)Nc2cccnc2Cl)nnc1-c1ccccc1F`, the “hERG current change (%, negative = inhibition) at 10uM” value was -15.5%.
`O=C(NC(=O)c1cccc(F)c1)OC[C@@H]1CCCN2CCCC[C@H]12` was tested, and the “hERG current change (%, negative = inhibition) at 10uM” value was -36.7%.
For `COc1ccc(C(=O)C2CCN(C(=O)c3ccc(OC)cc3)CC2)cc1`, the “hERG current change (%, negative = inhibition) at 10uM” value was -77.1%.
With `O=C(NCC1CCCO1)C(c1ccco1)N(Cc1ccc(F)cc1)C(=O)CN1C(=O)c2ccccc2S1(=O)=O` (centres unmarked) the “hERG current change (%, negative = inhibition) at 10uM” value was -7.48%.
`O=C(/C=C/c1ccc(F)cc1)NC(=S)N1CCCCC1c1cccnc1` (centres unmarked) was tested, and the “hERG current change (%, negative = inhibition) at 10uM” value was -68.1%.
`CN(C(=O)CSc1nnc(C2CC2)n1C1CC1)C1(C#N)CCCCC1` was tested, and the “hERG current change (%, negative = inhibition) at 10uM” value was -5.85%.
`O=C(c1cc2nc(-c3ccccc3)cc(-c3ccccc3)n2n1)N1CCCC1` was tested, and the “hERG current change (%, negative = inhibition) at 10uM” value was 9.99%.
`O=C(CSc1ccc(-c2ccco2)nn1)c1ccc(F)cc1` was tested, and the “hERG current change (%, negative = inhibition) at 10uM” value was -25.8%.
In the case of `CCN(c1ccc(OC)cc1)S(=O)(=O)N1CCCC(C(=O)NCc2cccc(C)c2)C1` (centres unmarked), the “hERG current change (%, negative = inhibition) at 10uM” value is reported as -26.5%.
`O=C(CSc1nnc(-c2ccc(F)cc2)o1)Nc1ccc(S(=O)(=O)N2CCCC2)cc1` was tested, and the “hERG current change (%, negative = inhibition) at 10uM” value was -2.73%.
In the case of `COc1ccc(/C(C)=N/NC(=O)CCC(=O)Nc2ccc(Cl)cc2Cl)c(OC)c1`, the “hERG current change (%, negative = inhibition) at 10uM” value is reported as -3.74%.
With `CCOC(=O)c1cnn2c(C)cc(-c3ccccc3)nc12` the “hERG current change (%, negative = inhibition) at 10uM” value was -10.4%.
`CCOc1ccccc1C(=O)Nc1cc(C)ccc1NC(=O)c1ccco1` was tested, and the “hERG current change (%, negative = inhibition) at 10uM” value was -75.3%.
In the case of `CCN(CC)CCCn1c2c(c(SCC(=O)Nc3cccc(C)c3C)nc1=O)CCC2`, the “hERG current change (%, negative = inhibition) at 10uM” value is reported as -55.3%.
In the case of `CC(CCc1ccccc1)NCc1ccncc1` (centres unmarked), the “hERG current change (%, negative = inhibition) at 10uM” value is reported as -8.72%.
In the case of `COc1cccc(COCC(O)CN2CCC(C(N)=O)CC2)c1` (centres unmarked), the “hERG current change (%, negative = inhibition) at 10uM” value is reported as 12.3%.
In the case of `O=C(c1ccccc1F)N1CCN(c2ccc([N+](=O)[O-])cc2-n2cccc2)CC1`, the “hERG current change (%, negative = inhibition) at 10uM” value is reported as -23.1%.
`CCc1cccc(NC(=O)C2CCCN2S(=O)(=O)c2cccc3cccnc23)c1` (centres unmarked) was tested, and the “hERG current change (%, negative = inhibition) at 10uM” value was -10.4%.
In the case of `O=C(NC(Cc1ccccc1)C(=O)O)/C(=C/c1ccc([N+](=O)[O-])cc1)NC(=O)c1ccco1` (centres unmarked), the “hERG current change (%, negative = inhibition) at 10uM” value is reported as 12.6%.
For `COCCn1c(CN(C)Cc2ccccc2)nc2c1c(=O)n(C)c(=O)n2C`, the “hERG current change (%, negative = inhibition) at 10uM” value was -6.15%.
In the case of `CC1(C)CC(=O)C2=C(C1)NC(=O)C21C(C(=O)OC(C)(C)C)=C(N)Oc2ccc(Br)cc21` (centres unmarked), the “hERG current change (%, negative = inhibition) at 10uM” value is reported as -13.1%.
In the case of `Clc1cccc(Oc2cnc3ccccc3n2)c1`, the “hERG current change (%, negative = inhibition) at 10uM” value is reported as -25.8%.
In the case of `COc1ccc(C(O)(CCc2ccccc2)CCN2CCCCC2)cc1.Cl` (centres unmarked), the “hERG current change (%, negative = inhibition) at 10uM” value is reported as -17.5%.
For `Cc1cc(Br)c(NC(=O)Cn2c([N+](=O)[O-])cnc2C)cc1C`, the “hERG current change (%, negative = inhibition) at 10uM” value was 4.01%.
In the case of `CCCc1c(C(=O)N/N=C(/C)c2ccncc2)nnn1-c1nonc1N`, the “hERG current change (%, negative = inhibition) at 10uM” value is reported as 0.629%.
With `NC(=O)c1noc(C(=O)N(CC(=O)NC2CCCC2)Cc2ccc3c(c2)OCO3)c1N` the “hERG current change (%, negative = inhibition) at 10uM” value was -7.94%.
`CC(=O)Nc1c(C(=O)C2CC2)oc2ccccc12` was tested, and the “hERG current change (%, negative = inhibition) at 10uM” value was -7%.
`Fc1ccc(OCCCCCN2CCCC2)cc1` was tested, and the “hERG current change (%, negative = inhibition) at 10uM” value was 4.62%.
With `CC12CCC(C/C1=N/O)C2(C)C` (centres unmarked) the “hERG current change (%, negative = inhibition) at 10uM” value was 6.85%.
In the case of `CCCC12CN3CC(C)(CN(C1)C3c1cccs1)C2=O` (centres unmarked), the “hERG current change (%, negative = inhibition) at 10uM” value is reported as -7.68%.
`Cc1cc(=O)n2c3ccccc3n(CC(O)CN3CCCC3)c2c1C#N` (centres unmarked) was tested, and the “hERG current change (%, negative = inhibition) at 10uM” value was -44.8%.
In the case of `O=C(Nc1ccccc1)C1=C(O)CC(c2ccoc2)CC1=Nc1ccccc1` (centres unmarked), the “hERG current change (%, negative = inhibition) at 10uM” value is reported as 15%.
For `O=C(N/N=C/c1cccc(F)c1)c1csc2c1CCCC2`, the “hERG current change (%, negative = inhibition) at 10uM” value was -30%.
With `CNC(=O)C(C)Sc1ccc(S(=O)(=O)N2CCOCC2)cn1` (centres unmarked) the “hERG current change (%, negative = inhibition) at 10uM” value was -0.356%.
In the case of `CCCCNC(=S)N/N=C1\CCCCc2ccccc21`, the “hERG current change (%, negative = inhibition) at 10uM” value is reported as -64.4%.
`COc1cccc(/C=N/NC(=O)c2ccc(N3CCCC3=O)cc2)c1` was tested, and the “hERG current change (%, negative = inhibition) at 10uM” value was -19.8%.
For `COc1cc(/C=C2\C(=N)N3N=C(C)SC3=NC2=O)cc(OC)c1OCCOc1ccccc1C`, the “hERG current change (%, negative = inhibition) at 10uM” value was 30.7%.
`Cc1cccc(-c2nnc(SCC(=O)Nc3cc(C)on3)n2C)c1` was tested, and the “hERG current change (%, negative = inhibition) at 10uM” value was 1.68%.
For `Cc1ccc(N(C)S(=O)(=O)c2cccc(C(=O)NCC(c3ccco3)N3CCCC3)c2)cc1` (centres unmarked), the “hERG current change (%, negative = inhibition) at 10uM” value was -62.5%.
`Cc1ccc(C)c(OCC(=O)NCC(c2ccco2)N2CCCCC2)c1` (centres unmarked) was tested, and the “hERG current change (%, negative = inhibition) at 10uM” value was -2.72%.
`CN1C=CC2=C(C#N)C(N)C(C#N)(C#N)[C@H](c3ccccc3)[C@H]2C1` (some centres unmarked) was tested, and the “hERG current change (%, negative = inhibition) at 10uM” value was -4.67%.
In the case of `N#Cc1c(-c2ccccc2)c(-c2ccccc2)nn(CC(=O)NNC(=O)Nc2ccc(Cl)c(Cl)c2)c1=O`, the “hERG current change (%, negative = inhibition) at 10uM” value is reported as -1.35%.
For `O=C(Nc1ccccc1)c1cc(-c2ccccc2Cl)no1`, the “hERG current change (%, negative = inhibition) at 10uM” value was -4.91%.
With `COc1ccc2[nH]c(C)c(CCNCc3cn(C)c4ccccc34)c2c1.O=C(O)C(=O)O` the “hERG current change (%, negative = inhibition) at 10uM” value was -27.8%.
`CC(=O)Nc1ccc(NS(=O)(=O)c2ccccc2)cc1` was tested, and the “hERG current change (%, negative = inhibition) at 10uM” value was 17.1%.
For `Cc1ccc(NS(=O)(=O)c2ccc(NC(=O)[C@@H]3CCCC[C@@H]3C(=O)O)cc2)c(C)c1`, the “hERG current change (%, negative = inhibition) at 10uM” value was 18%.
With `C/C(NC(=O)c1ccccc1F)=C1\C(=O)C[C@@H]2[C@H]1C2(C)C` the “hERG current change (%, negative = inhibition) at 10uM” value was -14.4%.
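Also: peak tail current of the secondary pulse compared with the same well before compound.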
